Screens as filed in PubChem BioAssay.
TDP1 cell CPT – DT40-hTDP1 cell growth loss with CPT. chicken DT40 Tdp1-/-;hTDP1 cells + 20 nM CPT, ATP luminescence, 48 h. hit rate 12% among 420,000. Potency, µM (titrated, usually from 46.2 µM), for inactives: at the highest dose activity change, negative = growth inhibition, hits mostly inhibitors; also: potency is read from the fitted curve at half-maximal effect; nearly all actives have a fitted effect of over 55% in size
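Chicken DT40 Tdp1-/- cells complemented with human TDP1, 400 cells/well, exposed to compounds plus 20 nM camptothecin for at least 48 h at 37 C; viability read as ATP content by CellTiter-Glo luminescence.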
IL1B secr inh – inflammasome signaling inhibition, IL-1 beta readout | hit rate 4.7% among 360,000 | AID 743279 | THP-1 LPS/ATP IL-1B secretion, AlphaLISA, 16 h; active compounds read low | activity change, % at 57.5 µM; in the data active = activity change below about -50%; inconclusive = mostly about -30% to -49%
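Secreted IL-1B measured by AlphaLISA bead assay after 16 h compound exposure of THP-1 cells; compounds (final up to 57.5 uM) added 1 h before LPS (250 ng/mL) and ATP (1.25 mM) stimulation; lower signal means less secretion.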
HT1080 IDH1KD tx – HT-1080 IDH1 knockdown cell toxicity (counter line) | HT-1080 IDH1 knockdown viability, ATP luminescence, 48 h | Potency, µM (doses to about 46.1 µM), without a hit: at the top dose activity, negative = toxicity, usual class: cytotoxic | hit rate 2% among 360,000 | AID 686971;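 also: potency is read from the fitted curve at half-maximal effect; 0% = DMSO wells and -100% = cell-free medium wells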
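CellTiter-Glo luminescence after 48 h compound exposure at 37 degrees C of IDH1-knockdown HT-1080 cells in 5% FBS RPMI. %Activity scaled between DMSO wells and cell-free media wells, with curves fitted and assigned curve classes.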
TDP1 cell noCPT – qHTS for Inhibitors of human tyrosyl-DNA phosphodiesterase 1 (TDP1): qHTS in cells in absence of CPT. DT40 Tdp1-/- hTDP1 cells, no CPT, ATP luminescence, 48 h. Potency, µM (titrated, usually from 46.2 µM), inactives show at the highest dose activity change, negative = growth inhibition, usual class: inhibitors. hit rate 15% among 420,000. AID 686978, 2013; also: potency is read from the fitted curve at half-maximal effect; nearly all actives have a fitted effect of over 55% in size
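Chicken DT40 Tdp1-/- cells complemented with human TDP1, screened without camptothecin (DMSO vehicle only), 400 cells/well. Compounds pin-transferred, cells incubated at 37 °C for at least 48 hr. Growth read as ATP-dependent luminescence (CellTiter-Glo, 30 min at RT).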
HT1080-NT tox – kills 2HG-producing HT-1080-NT fibrosarcoma cells | HT-1080-NT fibrosarcoma viability, CellTiter-Glo ATP luminescence, 48 h | Potency, µM (doses to about 46.1 µM), for the others: at the highest dose activity, negative = less viability, actives largely listed as cytotoxic | hit rate 1.6% among 360,000;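 also: NT is the 2HG producing partner of a matched IDH1 knockdown line; potency is read from the fitted curve at half-maximal effect; 0% = DMSO-treated cells and -100% = media-only wells without cells; nearly all actives have a fitted effect of over 55% in size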
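Toxicity toward the 2HG-producing NT line was scored as %Activity, normalised to DMSO and no-cell wells, from CellTiter-Glo luminescence after 48 hours' treatment.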
* hit, by the source's call; ? = inconclusive; . = not tested or not shown; [ ] = dose if it differs, or a comment. Rows were chosen to be rich in hits. Some 19% of all compounds tested hit in one or more screens of this group. Unless noted, calls follow the shape of the dose curve; as a rule, active = well fitted curve in the direction sought with a large enough effect; inconclusive = small, poorly fitted or top-dose-only effect, or another doubt; inactive = no such curve, though single readings can be large; an effect the other way counts as inactive or inconclusive. Unless noted, % is scaled to controls: 0 for no effect and ±100 for the full control effect.

SMILES | TDP1 cell CPT | IL1B secr inh | HT1080 IDH1KD tx | TDP1 cell noCPT | HT1080-NT tox
O=C(CNc1ccccc1F)Nc1cc(S(=O)(=O)N2CCCCC2)ccc1Cl | -30% | 10 | -1% | -27% | -14%
COC(=O)c1cc2sccc2n1CC(=O)Nc1ccc(C)cc1C | -26% | . | . | -23% | .
COc1ccc(-c2nnc(SCC(=O)NNC(=O)Cc3ccccc3)n2C)cc1OC | ? | -18 | 6% | 23µM* | 10%
CCCOc1ccc2cc(-c3ccccn3)c(=O)oc2c1 | ? | -11 | ? | 16µM* | ?
CC(C)CCNC(=O)c1nn(C)c2c1CSc1ccccc1-2 | ? | . | . | 18µM* | .
CN(Cc1ccccc1)S(=O)(=O)c1ccc2c(c1)CCC(=O)N2 | 11% | 8 | -1% | -22% | 3%
CC(=O)c1cc(F)c(N2CCCC2)cc1C | 21µM* | -13 | 0% | 21µM* | 4%
COc1cccc(-c2ccc3ncnc(NCCc4c[nH]c5ccc(OC)cc45)c3c2)c1 | 23µM* | . | . | 21µM* | .
CS(=O)(=O)c1sc(C#N)c2c1C(=O)CC(c1ccccc1)C2 (configuration not stated) | 0.52µM* | -113* | 23µM* | 0.52µM* | 6.5µM*
CC(NC(=O)/C(C#N)=C/c1ccc(Cl)c([N+](=O)[O-])c1)c1ccccc1 (configuration not stated) | 3.7µM* | -98* | ? | 3.7µM* | ?
CCOC(=O)c1noc2ncnc(Nc3cc(Cl)c(OC)cc3OC)c12 | -12% | . | . | 10% | .
COc1cnc(-c2cccc(C(F)(F)F)c2)c(NC(=O)c2cc3ccccc3s2)n1 | 18µM* | -7 | 21% | 10µM* | -2%
COC(=O)c1ccccc1-c1cc(C)cc2c1OC(CNC(=O)c1cc(C)n(C)n1)C2 (configuration not stated) | 8%[9.04 µM] | . | . | ? | .
Cn1nc(-c2ccc(N3CCN(CCO)CC3)c([N+](=O)[O-])c2)c2ccccc2c1=O | 17% | -23 | -18% | ? | -3%
O=C1c2ccccc2C(c2nnnn2-c2ccc3ccccc3c2)N1C1CC1 (configuration not stated) | -20% | 77 | 9% | -30% | 14%
O=C(C1=C[C@@H](C2CCCCC2)C[C@@H](OCc2ccc(CO)cc2)O1)N1CCN(Cc2ccccc2)CC1 | 21µM* | -59* | ? | 16µM* | ?
COc1ccc(CCNC(=O)CCS(=O)(=O)c2ccc3c(c2)oc(=O)n3C)cc1OC | -5% | -4 | 0% | 6% | 3%
CN(C)C(=O)c1ccc(-c2nc(Nc3ccccc3)c3ccccc3n2)cc1 | ? | . | . | 16µM* | .
COc1ccc(NC(=O)c2sc3nc4c(cc3c2N)CN(C(C)C)CC4)c(OC)c1 | 23µM* | . | . | ? | .
CC(C)C(NC(=O)c1ccc(C(C)(C)C)cc1)C(=O)N1CCC(C(N)=O)CC1 (configuration not stated) | ? | 1 | 11% | ? | 4%
O=S(=O)(NCCSc1ccccc1)c1cccs1 | -4% | -8 | 5% | -3% | -2%
CSc1nc(-c2ccc(C)cc2)[nH]c1S(=O)(=O)c1ccccc1 | -11% | -4 | 23µM* | -23% | -18%
CCCNC(=O)Nc1nc(C(N)c2ccc(OC)cc2)cs1 (configuration not stated) | -21% | -6 | 4% | -22% | 24%
O=C(CSc1ncnc2sc3c(c12)CCCCC3)NCc1ccco1 | 9.2µM* | 0 | 16µM* | 9.2µM* | ?
Cc1cc2c(cc1C)/C(=N/NC(=O)c1ccccn1)CCC2 | ? | -7 | -18% | 23µM* | -17%
SMILES | TDP1 cell CPT | IL1B secr inh | HT1080 IDH1KD tx | TDP1 cell noCPT | HT1080-NT tox
COc1ccc(C(O)c2nc(-c3ccccc3OC)cs2)cc1 (configuration not stated) | ? | 10 | 15% | ? | 6%
Cc1cccc(/C=C2\Oc3cc(OS(C)(=O)=O)ccc3C2=O)c1 | ? | -56* | -23% | ? | ?
CCOC(=O)C1Nc2ccccc2C2C(O)C(O)CC12 (configuration not stated) | 29µM* | 27 | ? | ? | ?
CC(C)Oc1ccc(F)cc1-c1cc(C(=O)NCc2ccc(F)cc2)[nH]n1 | 26µM* | -8 | 0% | ? | -24%
CC1CCCN(S(=O)(=O)c2cccc(C(=O)NCCCN3CCCC3=O)c2)C1 (configuration not stated) | -7% | -16 | 4% | -6% | 10%
COc1ccccc1N(Cc1cc(=O)[nH]c2ccccc12)C(=O)c1ccc([N+](=O)[O-])cc1 | 21µM* | 7 | 16% | 12µM* | 16%
O=C(N/N=C/c1ccc2cccc(OCc3ccccc3)c2n1)c1ccc(Br)cc1 | 16µM* | 159 | ? | ? | -30%
CCCCCNC(=O)C(c1cc2ccccc2o1)n1c(=O)c(-c2ccco2)nc2ccccc21 (configuration not stated) | ? | 34 | -14% | 16µM* | 2%
O=C(NCc1cccnc1)c1cnn(-c2nccc(-c3cccs3)n2)c1C1CC1 | -1%[9.04 µM] | . | . | ? | .
COc1cccc(CN2CCCC(C(=O)c3ccc4c(c3)OCO4)C2)c1OC (configuration not stated) | ? | ? | -26% | ? | -18%
Cc1ccc(S(=O)(=O)N2CCN(C(=O)CCOc3ccccc3C)CC2)cc1C | ? | -5 | -16% | ? | -7%
Cc1cccc(Nc2ncnc3onc(-c4cccc(Cl)c4)c23)c1 | 21µM* | -7 | -1% | ? | 1%
COc1cc(/C=C(/C#N)C(=O)Nc2ccc(Cl)cc2)ccc1Oc1nc(Cl)ncc1F | 9.2µM* | -21 | -1% | -27% | 16%
O=C(Nc1cccc(Cl)c1)C1CCN(S(=O)(=O)Cc2ccccc2)CC1 | -7% | . | . | ? | .
Cc1ccc2nc(Cl)c3cc(C(=O)NC4CCCCC4)sc3c2c1 | 9% | . | . | -22% | .
CN(C)c1ncc2nc(-c3ccccc3)c(=O)n(Cc3cccs3)c2n1 | 13% | . | . | 11% | .
CCCCNC(=O)Nc1nnc(-c2ccc(OCC)cc2)o1 | ? | -10 | 7% | ? | 4%
CCCCCCCCCCCCN1[C@@H](CC(=O)OC)c2cc(F)cc(F)c2S1(=O)=O | ? | 18 | 2% | 18µM* | 6%
